Most compounds without a hit are left out; they make up all but 7.5% or so of the library.
ELG1 genotoxic: genotoxicity induction in ELG1-luciferase HEK293T cells; HEK293T ELG1-luciferase reporter, luminescence, 16 h; Potency, µM (doses to about 46 µM), for the others: at the top dose activity change, positive = activation, actives largely listed as activators; 1.3% of 330,000 active; AID 504466; note: % of control where 0% means no effect; nearly all actives have a fitted effect of over 60% in size
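Screening used a luciferase reporter fused to human ELG1 in HEK293T cells. Luminescence was read on a CCD plate imager after 16 hr exposure and 30 min ONE-Glo incubation.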
Rab9 prom act: activators of Rab9 promoter; Huh7 Rab9 promoter-luciferase reporter, luminescence, 24 h; Potency, µM (doses to about 9.22 µM), without a hit: at the highest dose activation, negative = inhibition, most hits filed as activators; 2.8% of 320,000 active; note: % of control where 0% means no effect; nearly all actives have a fitted effect of over 60% in size
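Stable Rab9-luc Huh7, 1500 cells/well, 2 h settle; cmpd in DMSO, 24 h, 37 °C/5% CO2; luciferase reagent 10 min RT; luminescence.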
NPC1 prom act: activates the NPC1 promoter; Huh7 NPC1 promoter luciferase reporter, 24 h; Potency, µM (doses to about 9.22 µM), without a hit: top-dose activation, most hits filed as activators; 2.4% of 320,000 active; note: % of control where 0% means no effect; nearly all actives have a fitted effect of over 60% in size
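Readout is luciferase luminescence, reflecting NPC1 promoter activation in stably transfected Huh7 cells after 24 h compound exposure at 37 °C in reduced-serum medium with 10% FBS.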
SMN2 splice up: SMN2 splice variant enhancement | HEK293 SMN2-luciferase splicing reporter, luminescence, 30-36 h | Potency, µM (titrated, usually from 46.1 µM), inactives show at the top dose activity change, positive = activation, usual class: activators | 2.8% of 210,000 active | AID 1458; note: % of control where 0% means no effect; nearly all actives have a fitted effect of over 55% in size
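HEK293 cells carry an SMN2 minigene-luciferase reporter in which exon 7 inclusion puts luciferase in frame. Cells were seeded at 2000 cells/well, attached for 10-12 hours, then exposed to compounds for 30-36 hours at 37C before ONE-Glo luminescence.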
FLuc modulator: firefly luciferase modulation, counter-screen for miR-21 project. P08659. purified FLuc, Km substrates, luminescence inhibition. Potency, µM (highest dose often 57.5 µM), for the others: top-dose activity change, negative = inhibition, most hits filed as inhibitors. 6.9% of 360,000 active;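 note: plate controls were vehicle for no effect and reference inhibitor for full effect; nearly all actives have a fitted effect of over 55% in size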
Target sequence (P08659 whole entry, looked up): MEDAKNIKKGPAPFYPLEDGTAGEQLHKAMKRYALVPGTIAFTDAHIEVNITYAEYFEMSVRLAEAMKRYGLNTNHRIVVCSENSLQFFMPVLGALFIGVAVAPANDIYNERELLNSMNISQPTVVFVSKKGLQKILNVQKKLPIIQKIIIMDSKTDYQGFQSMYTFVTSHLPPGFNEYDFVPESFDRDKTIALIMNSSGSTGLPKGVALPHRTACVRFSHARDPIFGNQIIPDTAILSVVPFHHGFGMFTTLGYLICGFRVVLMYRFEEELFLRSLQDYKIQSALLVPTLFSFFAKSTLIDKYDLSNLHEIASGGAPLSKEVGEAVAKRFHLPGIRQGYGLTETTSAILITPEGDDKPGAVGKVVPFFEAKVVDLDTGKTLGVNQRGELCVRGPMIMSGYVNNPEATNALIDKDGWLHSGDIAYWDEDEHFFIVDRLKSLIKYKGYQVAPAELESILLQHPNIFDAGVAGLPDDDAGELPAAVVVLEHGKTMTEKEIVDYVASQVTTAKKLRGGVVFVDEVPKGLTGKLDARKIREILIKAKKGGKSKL
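Purified P. pyralis luciferase (10nM final) with 10uM D-luciferin and 10uM ATP (Km levels) in 50mM Tris acetate pH 7.5, 10mM Mg acetate, 0.01% Tween-20, 0.05% BSA; qHTS 6-point titration, ~60 µM downward; luminescence read.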
Starred values were filed as active, the others as inactive; ? = inconclusive; nt = no result shown. Calls come from the whole dose curve; as a rule, active = well fitted curve in the direction sought with a large enough effect; inconclusive = small, poorly fitted or top-dose-only effect, or another doubt; inactive = no such curve, though single readings can be large; an effect the other way counts as inactive or inconclusive. Potency is the fitted concentration of half-maximal effect.

SMILES | ELG1 genotoxic | Rab9 prom act | NPC1 prom act | SMN2 splice up | FLuc modulator
CS(=O)(=O)c1ccc2nc(NC(=O)c3cc4ccccc4o3)sc2c1 | 0.7% | ? | ? | 20.9% | 2.69µM*
Cc1n[nH]c(C)c1Cc1c(F)cccc1Cl | -4.1% | -3.0% | -5.0% | nt | -19.9%
CCCc1cc(C(N)=O)c(NC(=O)c2ccco2)s1 | ? | 27.5% | 24.5% | 26.1% | -12.9%
NC(=O)[C@H]1CC2(CC(c3cccc(NC(=O)COc4ccc(Cl)cc4)c3)=NO2)CN1C(=O)c1ccc(Cl)cc1 (stereo not given in full) | -17.5% | -5.0% | -0.2% | nt | 7.57µM*
O=C(O)c1ccccc1C(=O)Nc1ccccn1 | 6.4% | 5.2% | -8.2% | -5.2% | 3.2%
CC(C)(C)c1ccc(-c2cc(-c3ccccc3O)[nH]n2)cc1 | 0.58µM* | 0.282µM* | 0.316µM* | nt | 0.757µM*
O=C1OCCC1Sc1nnc(-c2cccc(Br)c2)o1 (stereo not given) | -0.2% | 0.1% | 0.6% | 25.2% | ?
Cc1ccc2c(=O)c(C(=O)NCc3cccs3)c[nH]c2c1 | 15.6% | ? | 16.9% | -1.3% | 16.9µM*
Cc1cc(/C=N/NC(=O)c2cccs2)c(C)n1-c1cnccn1 | 7.3µM* | 3.55µM* | 2µM* | nt | 4.78µM*
Cc1ccc(-n2c(-c3cccs3)nc3nc4ccccc4nc32)cc1 | -8.0% | 1.6% | -4.8% | -19.9% | 0.5%
Cc1cc(=O)oc2cc(OCC(=O)Nc3nccs3)ccc12 | 10.3µM* | 3.98µM* | 2µM* | nt | 5.36µM*
c1ccc2c(c1)Cn1c-2nc2ccccc21 | ? | 1.12µM* | 1.41µM* | 10µM* | 6.01µM*
Cc1ccc(C)c(Nc2nc3c(S(=O)(=O)c4ccc(Br)cc4)nnn3c3ccsc23)c1 | nt | nt | nt | nt | -5.3%
CCN(CC)CCNC(=O)c1ccc(Cn2c(SCc3ccccc3)nc3cccnc32)cc1 | nt | nt | nt | nt | 13.5µM*
COc1ccc(S(=O)(=O)Nc2cc3c(cc2NCc2ccccc2)n(C)c(=O)n3C)cc1 | nt | nt | nt | 10µM* | 23.9µM*
COc1ccc(OCCOc2ccc(N(C)S(=O)(=O)c3ccccc3)cc2)cc1 | -0.5% | -0.4% | 4.0% | nt | 1.8%
Cn1/c(=N\NC(=O)c2ccccc2Cl)sc2ccccc21 | -3.4% | ? | ? | ? | 16.9µM*
COc1ccc(NC(=O)CCCc2ccc(OC)c(C)c2)cc1 | -3.5% | 8.8% | 3.4% | nt | -8.6%
Cc1ccc(OCC(=O)Nc2ccc(Cl)c(-c3nc4ncccc4o3)c2)c(C)c1 | nt | nt | nt | nt | -22.9%
CCOC(=O)c1cnc(Nc2nc3ccccc3o2)nc1C | nt | ? | ? | -32.9% | 0.379µM*
O=C(CC1N=C2c3ccccc3N=C(SCc3cccc(F)c3)N2C1=O)NCc1ccc2c(c1)OCO2 (stereo not given) | nt | nt | nt | nt | -11.0%
O=C(COc1ncnc2ccccc12)c1ccc2c(c1)OCCO2 | ? | 1.12µM* | 1.12µM* | nt | 4.78µM*
COc1ccc(/C=N/Nc2nnc(Cc3ccccc3)c(=O)[nH]2)cc1OC | 13.9% | 26.0% | ? | nt | 1.69µM*
CC(C)NC(=S)N/N=C1\CCCCc2ccccc21 | -1.4% | -4.2% | -1.5% | -6.3% | 1.4%
O=S(=O)(Nc1nc2c(s1)CCCC2)c1ccc2ccccc2c1 | -1.9% | -1.7% | 0.2% | -40.6% | 0.8%
SMILES | ELG1 genotoxic | Rab9 prom act | NPC1 prom act | SMN2 splice up | FLuc modulator
COc1ccccc1Nc1ncc(-c2cccs2)s1 | ? | 2.82µM* | ? | 22.4µM* | 2.69µM*
O=C(O)/C=C/c1cnn(-c2ccccc2)c1 | -4.1% | 0.447µM* | ? | 2µM* | 1.51µM*
O=C(N/N=C/C1CCCCC1)c1ccccn1 | ? | -0.9% | -6.2% | 19.6% | 13.5µM*
O=C(NCC1CCCO1)c1cn(Cc2ccccc2)nc1-c1ccccc1 (stereo not given) | -0.8% | -6.6% | -3.0% | nt | 1.2%
COc1cc(O)sc1C=Nc1ccc(Cl)cc1 | 19.6% | 22.9% | -1.4% | 22.4% | -18.1%
Cc1cc2nc(-c3ccc(SCC(=O)NC(C)C)nc3)[nH]c2cc1C | 8.1% | 3.16µM* | 2.82µM* | ? | 2.13µM*

Assay outcomes: PubChem, National Center for Advancing Translational Sciences (NCATS)
